The source of these data is PubChem BioAssay (Tox21).

Test [1] in a line: qHTS assay to test for compound auto fluorescence at 535 nm (green) in HEK293 cells (AID 720680). Note: % is set by controls: 0 for no effect and ±100 for the full control effect. On the technique in general: Quantitative high-throughput screening tests each substance at several concentrations.
Test [2] is described as follows: qHTS assay to test for compound auto fluorescence at 460 nm (blue) in HEK293 cell free culture (AID 720681). Note: % is set by controls: 0 for no effect and ±100 for the full control effect. The procedure, abridged:
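Compounds were added to cell-free DMEM with 10% FBS and fluorescence read directly. The blue channel used 405 nm excitation and 460 nm emission, with triamterene as the reference fluorophore.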

Test [3] in a line: qHTS assay to test for compound auto fluorescence at 590 nm (red) in HEK293 cell free culture (AID 720683). Note: % is set by controls: 0 for no effect and ±100 for the full control effect. The procedure, abridged: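 Cell-free wells of DMEM with 10% FBS received compound, and intrinsic fluorescence was read at excitation/emission 540/590 nm. Values expressed as equivalence to Rose Bengal sodium.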
Test [4] can be described thus: qHTS assay to test for compound auto fluorescence at 590 nm (red) in HepG2 cell free culture (AID 720684). Note: % is set by controls: 0 for no effect and ±100 for the full control effect. The procedure, abridged: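 Auto fluorescence equivalency versus Rose Bengal sodium, red channel Ex/Em 540/590 nm; compounds in cell-free MEM/10% FBS; DMSO vehicle control.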
Test [5] can be described thus: qHTS assay to test for compound auto fluorescence at 460 nm (blue) in HepG2 cell free culture (AID 720685). Note: % is set by controls: 0 for no effect and ±100 for the full control effect. In short, it runs like this: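 Cell-free plates of MEM plus 10% FBS received 23 nL compound or DMSO vehicle; blue-channel (405/460 nm) intensity scored against triamterene as reference fluorophore.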
Test [6] in a line: qHTS assay to test for compound auto fluorescence at 535 nm (green) in HepG2 cell free culture (AID 720686). Note: % is set by controls: 0 for no effect and ±100 for the full control effect.
Test [7] in a line: qHTS assay to test for compound auto fluorescence at 460 nm (blue) in HepG2 cells (AID 720687). Note: % is set by controls: 0 for no effect and ±100 for the full control effect. The procedure, abridged: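 HepG2 cells in MEM with 10% FBS, attached overnight at 37 C, were exposed to compound or DMSO for 1 hr at 37 C, 5% CO2. Blue fluorescence was read at 405/460 nm, with triamterene as reference fluorophore.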
Test [8] in a line: qHTS assay to identify small molecule antagonists of the glucocorticoid receptor (GR) signaling pathway - cell viability counter screen (AID 720693). Note: % is set by controls: 0 for no effect and ±100 for the full control effect; nearly all actives have a fitted effect of over 55% in size.
Test [9] in a line: qHTS assay for identifying genotoxic compounds that show differential cytotoxicity against isogenic chicken DT40 cell lines with known DNA damage response pathways - Rev3 mutant cell line (AID 743014). Note: nearly all actives have a fitted effect of over 55% in size. Note: potency is the fitted concentration of half-maximal effect.
Test [10] in a line: qHTS assay for identifying genotoxic compounds that show differential cytotoxicity against isogenic chicken DT40 cell lines with known DNA damage response pathways - Rad54/Ku70 mutant cell line (AID 743015). Note: nearly all actives have a fitted effect of over 60% in size. Note: potency is the fitted concentration of half-maximal effect.
Test [11] in a line: qHTS assay to identify small molecule antagonists of the androgen receptor (AR) signaling pathway - cell viability counter screen (AID 743033; note: % is set by controls: 0 for no effect and ±100 for the full control effect; nearly all actives have a fitted effect of over 45% in size).
The nature of test [12]: qHTS assay to identify small molecule antagonists of the androgen receptor (AR) signaling pathway using the MDA cell line - cell viability counter screen (AID 743041; note: % is set by controls: 0 for no effect and ±100 for the full control effect; nearly all actives have a fitted effect of over 45% in size). In short, it runs like this:
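Compound exposure lasted 16 h at 37C in MDA-kb2 AR-luc cells stimulated with R1881. Protease-based CellTiter-Fluor reagent was applied for the final 30 min and fluorescence measured.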

Test [13] is described as follows: qHTS assay to identify small molecule antagonists of the thyroid receptor (TR) signaling pathway - cell viability counter screen (AID 743064). Note: nearly all actives have a fitted effect of over 50% in size. Note: potency is the fitted concentration of half-maximal effect. The procedure, abridged:
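GH3.TRE-Luc rat pituitary cells dosed after 4 hr plating, co-stimulated with T3 at 1 nM final, incubated 23.5 h at 37 C. Viability measured in the same wells by CellTiter-Fluor fluorescence after 30 min further at 37 C.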

Test [14] deals with Glucocorticoid receptor (Homo sapiens) (UniProt P04150). In words: qHTS assay to identify small molecule agonists of the glucocorticoid receptor (GR) signaling pathway (AID 720691; active = well fitted activation curve with a large enough effect in the signal ratio in the repeat runs, not every such curve was filed as active; the % refers to the signal ratio; note: % is set by controls: 0 for no effect and ±100 for the full control effect). In short, it runs like this: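 Agonist-mode qHTS in HeLa cells stably expressing a glucocorticoid-response-element beta-lactamase reporter. Fluorescence intensity read with FRET substrate (2 h, room temperature) after 18 h compound treatment at 37 C.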
Chain of Glucocorticoid receptor (Homo sapiens) (P04150 whole entry, looked up): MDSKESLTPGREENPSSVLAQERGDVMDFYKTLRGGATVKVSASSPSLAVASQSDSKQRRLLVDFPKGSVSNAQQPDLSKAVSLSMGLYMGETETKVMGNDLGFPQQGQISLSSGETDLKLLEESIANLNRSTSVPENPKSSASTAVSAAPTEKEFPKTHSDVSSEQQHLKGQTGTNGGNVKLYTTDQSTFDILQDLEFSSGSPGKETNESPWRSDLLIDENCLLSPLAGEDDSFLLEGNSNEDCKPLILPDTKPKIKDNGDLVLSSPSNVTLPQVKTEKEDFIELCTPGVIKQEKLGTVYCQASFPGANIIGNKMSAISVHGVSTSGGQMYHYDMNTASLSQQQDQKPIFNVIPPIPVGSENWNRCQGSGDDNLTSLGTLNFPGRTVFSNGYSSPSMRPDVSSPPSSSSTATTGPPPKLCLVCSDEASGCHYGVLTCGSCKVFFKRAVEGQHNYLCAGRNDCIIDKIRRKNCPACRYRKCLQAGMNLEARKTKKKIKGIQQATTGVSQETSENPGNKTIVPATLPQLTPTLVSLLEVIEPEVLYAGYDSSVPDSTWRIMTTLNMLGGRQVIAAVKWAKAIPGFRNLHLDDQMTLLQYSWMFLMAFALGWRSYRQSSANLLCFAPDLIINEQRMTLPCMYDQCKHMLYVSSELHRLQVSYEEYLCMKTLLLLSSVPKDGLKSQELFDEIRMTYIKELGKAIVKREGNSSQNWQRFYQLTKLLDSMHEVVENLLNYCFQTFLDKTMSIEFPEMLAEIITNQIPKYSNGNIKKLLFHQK

For test [15] the target is unchanged. In words: qHTS assay to identify small molecule antagonists of the glucocorticoid receptor (GR) signaling pathway (AID 720692; active = well fitted inhibition curve with a large enough effect in the signal ratio in the repeat runs, not every such curve was filed as active; the % refers to the signal ratio; note: % is set by controls: 0 for no effect and ±100 for the full control effect). In short, it runs like this:
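Inhibition of dexamethasone-driven (5 nM final) beta-lactamase expression was measured in GRE-reporter HeLa cells over 18 h at 37C. Fluorescence was read after 2 h with the B/G FRET substrate at room temperature.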

Test [16] in a line: qHTS assay for identifying genotoxic compounds that show differential cytotoxicity against isogenic chicken DT40 cell lines with known DNA damage response pathways - wild type cell line (AID 743012). Note: nearly all actives have a fitted effect of over 60% in size. Note: potency is the fitted concentration of half-maximal effect. The procedure, abridged: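 Viability by ATP luminescence (CellTiter-Glo, 30 min RT) after 40 h compound treatment at 37 C/5% CO2, using 300 parental DNA repair-proficient DT40 cells per well.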

Test [17] is described as follows: qHTS assay to test for compound auto fluorescence at 535 nm (green) in HEK293 cell free culture (AID 720682). Note: % is set by controls: 0 for no effect and ±100 for the full control effect. In short, it runs like this:
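Green-label autofluorescence (485 nm excitation, 535 nm emission) measured on compound added to cell-free culture medium (DMEM, 10% FBS). Output is expressed relative to fluorescein.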

In test [18] the target is Androgen receptor (Homo sapiens) (UniProt P10275). In words: qHTS assay to identify small molecule agonists of the androgen receptor (AR) signaling pathway (AID 743036; active = well fitted activation curve with a large enough effect in the signal ratio in the repeat runs, with a control signal flat, not every such curve was filed as active; the % refers to the signal ratio; note: % is set by controls: 0 for no effect and ±100 for the full control effect). The procedure, abridged:
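AR-UAS-bla HEK293 cells, plated 4 h before dosing, were treated with compound for 16 h at 37C. beta-Lactamase reporter read after 2 h with LiveBLAzer B/G FRET substrate at room temperature.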

Test [19] shares this target. As to the kind of experiment: qHTS assay to identify small molecule agonists of the androgen receptor (AR) signaling pathway using the MDA cell line (AID 743040; note: % is set by controls: 0 for no effect and ±100 for the full control effect; nearly all actives have a fitted effect of over 20% in size). The procedure, abridged:
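Testing was done with the MDA-kb2 AR-luc line, a human breast carcinoma stably transfected with MMTV-luciferase containing AR and GR response elements. Cells were exposed 16 h at 37C before ONE-Glo luminescence detection.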

The target is the same in test [20]. As to the kind of experiment: qHTS assay to identify small molecule antagonists of the androgen receptor (AR) signaling pathway using the MDA cell line (AID 743042; note: potency is the fitted concentration of half-maximal effect; nearly all actives have a fitted effect of over 55% in size). In short, it runs like this: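 MDA-kb2 breast carcinoma cells carrying MMTV-luciferase (AR/GR responsive) were co-treated with compounds and the agonist R1881 for 16 h at 37C. Inhibition read as ONE-Glo luminescence; CellTiter-Fluor fluorescence measured in parallel for cytotoxicity.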

Values without a mark were called inactive. Inconclusive results are not listed. Activity calls are given as the source filed them. Unless noted, calls come from the whole dose curve; as a rule, active = well fitted curve in the direction sought with a large enough effect in the repeat runs; inconclusive = weak or mixed curves; inactive = no such curve, though single readings can be large; an effect the other way counts as inactive or inconclusive.

Chain of Androgen receptor (Homo sapiens) (P10275 whole entry, looked up): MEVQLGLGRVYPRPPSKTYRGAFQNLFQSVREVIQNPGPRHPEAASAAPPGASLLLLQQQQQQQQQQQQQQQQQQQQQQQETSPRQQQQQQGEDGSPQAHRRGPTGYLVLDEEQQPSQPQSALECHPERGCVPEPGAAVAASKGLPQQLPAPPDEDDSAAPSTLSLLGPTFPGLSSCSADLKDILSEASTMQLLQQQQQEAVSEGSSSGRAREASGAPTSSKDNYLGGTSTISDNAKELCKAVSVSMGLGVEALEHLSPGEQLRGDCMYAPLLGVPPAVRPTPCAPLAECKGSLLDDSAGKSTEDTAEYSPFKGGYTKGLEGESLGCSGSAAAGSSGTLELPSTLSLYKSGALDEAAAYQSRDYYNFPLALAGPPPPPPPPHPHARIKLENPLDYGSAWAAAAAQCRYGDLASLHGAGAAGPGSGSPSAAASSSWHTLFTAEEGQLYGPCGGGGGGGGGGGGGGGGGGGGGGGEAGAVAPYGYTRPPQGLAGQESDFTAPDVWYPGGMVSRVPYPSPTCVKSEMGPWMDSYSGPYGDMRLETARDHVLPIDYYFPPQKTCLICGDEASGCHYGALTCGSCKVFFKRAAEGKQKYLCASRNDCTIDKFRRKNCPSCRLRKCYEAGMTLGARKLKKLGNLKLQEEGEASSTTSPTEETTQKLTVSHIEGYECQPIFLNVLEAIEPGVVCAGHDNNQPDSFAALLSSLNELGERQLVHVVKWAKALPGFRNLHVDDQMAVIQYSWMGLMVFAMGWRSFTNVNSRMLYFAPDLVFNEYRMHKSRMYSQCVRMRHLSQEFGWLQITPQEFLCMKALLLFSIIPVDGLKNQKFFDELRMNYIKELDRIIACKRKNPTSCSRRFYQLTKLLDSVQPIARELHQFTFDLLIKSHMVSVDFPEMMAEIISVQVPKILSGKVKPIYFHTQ

In the case of `O=C(CS)OCCOC(=O)CS`, the molecule was called inactive in [1], in test [3], in [4] and in test [6]. Besides, the Potency entry in test [2], in test [5], in test [7], in [8], in [11] and in [12] was “inactive” throughout. The Potency result in test [13] is “inactive”. Moreover, the Potency is 68.6 µM (active) in test [9] and 61.1 µM (active) in test [10].
Regarding `CCCCN(CCCC)CCCOC(=O)c1ccc(N)cc1`, in test [1], the fluorescence, % of fluorescein is 0.0466% [at 18.6 µM]. The fluorescence, % of fluorescent control in test [2] is -0.0006% [at 18.6 µM]; in test [3] it was 0.0804% [at 18.6 µM]; in test [5], 0.138% [at 18.6 µM]; in [7], -0.0696% [at 18.6 µM]. Also, the fluorescence, % of Rose Bengal in test [4] was 0.0643% [at 18.6 µM]. For the same molecule, the fluorescence, % of fluorescein control in test [6] was -0.0572% [at 18.6 µM]. Further, the Potency entry in test [14], in [15], in test [8], in [11], in test [12] and in test [13] was “inactive” throughout. Further, the Potency in [16] and in test [10] was 4.52 µM (active) throughout.
`O=C(CCC1CCN(Cc2ccccc2)CC1)c1ccc2c(c1)NCCCC2`: the result in [1], in test [17], in test [3], in test [4] and in test [6] was inactive. Further, the Potency entry in [2], in [5], in [8], in test [11], in test [18] and in [19] was “inactive” in each case. In addition, the Potency was 2.37 µM (active) in test [16], 2.98 µM (active) in test [9], 8.41 µM (active) in test [10] and 29.8 µM (active) in [20].
For `CSc1ccc(Oc2ccc(S(N)(=O)=O)cc2CN(C)C)cc1C`, the call in test [1], in [3], in test [4] and in [6] was inactive. Further, the Potency entry in test [2], in test [5], in [7], in test [14], in test [15] and in test [8] was “inactive” in each case. Besides, the Potency result in test [18] and in test [19] was “inactive” in each case. The Potency in test [16] was 24.3 µM (active); in [9] it was 27.3 µM (active); in test [10], 61.1 µM (active); in test [13] it was 54.5 µM (active).
Turning to `OC/C(Br)=C(\Br)CO`, the result in [1], in test [3], in [4] and in test [6] was inactive. Besides, the Potency result in test [2], in [5], in test [7], in [14], in test [15] and in [8] was “inactive” each time. Further, the Potency entry in test [16], in [9], in test [10], in [11], in test [12] and in test [13] was “inactive” throughout.
For `CCOc1cc(N)c(Cl)cc1C(=O)NCC1CN(Cc2ccc(F)cc2)CCO1` (stereo not drawn), the call in test [1], in [3], in test [4] and in [6] was inactive. In addition, the Potency entry in test [2], in [5], in test [7], in test [14], in test [15] and in [8] was “inactive” in each case. The Potency entry in test [11], in [12] and in test [13] was “inactive” each time. Also, the Potency in [16] is 18.8 µM (active); in [10], 21.1 µM (active).
On to `CC(C)C(=O)O`, for which the result in test [1], in test [3], in [4] and in [6] was inactive. Besides, the Potency entry in [2], in test [5], in test [7], in test [14], in test [15] and in test [8] was “inactive” each time. For the same molecule, the Potency entry in test [16], in test [10] and in [11] was “inactive” in each case.
